Rows were chosen to be rich in hits. Some 18% of all compounds tested hit in one or more screens of this group.
TDP1 block – inhibitors of human tyrosyl-DNA phosphodiesterase TDP1. Q9NUW8. Potency, µM (highest dose often 130 µM), for the others: top-dose activity change, negative = inhibition, most hits filed as inhibitors. hit rate 0.28% among 350,000. recombinant TDP1, AlphaScreen DNA substrate cleavage. AID 485290; also: nearly all actives have a fitted effect of over 40% in size
Target sequence (Q9NUW8 whole entry, looked up): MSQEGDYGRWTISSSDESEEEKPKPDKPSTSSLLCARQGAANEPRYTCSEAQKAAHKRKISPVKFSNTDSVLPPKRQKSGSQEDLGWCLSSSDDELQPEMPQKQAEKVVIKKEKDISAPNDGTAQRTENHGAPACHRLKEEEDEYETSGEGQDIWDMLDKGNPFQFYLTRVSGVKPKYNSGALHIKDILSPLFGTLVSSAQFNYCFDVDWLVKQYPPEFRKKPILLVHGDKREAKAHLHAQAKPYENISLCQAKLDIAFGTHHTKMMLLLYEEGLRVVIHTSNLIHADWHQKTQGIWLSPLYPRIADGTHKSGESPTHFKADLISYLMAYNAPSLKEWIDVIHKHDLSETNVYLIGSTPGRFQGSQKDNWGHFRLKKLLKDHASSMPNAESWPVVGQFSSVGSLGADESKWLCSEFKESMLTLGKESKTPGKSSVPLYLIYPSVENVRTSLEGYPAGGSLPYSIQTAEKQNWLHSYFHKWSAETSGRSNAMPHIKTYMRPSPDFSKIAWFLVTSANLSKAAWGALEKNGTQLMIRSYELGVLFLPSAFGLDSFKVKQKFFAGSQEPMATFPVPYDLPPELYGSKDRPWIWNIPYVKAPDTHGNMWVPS
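Signal: AlphaScreen proximity between streptavidin donor and anti-FITC acceptor beads on intact substrate. Reaction: Tdp1 1 nM, substrate 15 nM final, 5 min RT after 15 min compound preincubation.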
DT40 TDP1 CPT – growth inhibition of DT40 Tdp1-/-;hTDP1 cells with camptothecin (screen for TDP1 inhibitors) | hit rate 12% among 420,000 | Potency, µM (series often up to 46.2 µM), for the others: at the highest dose activity change, negative = growth inhibition, most hits filed as inhibitors | AID 686979 | chicken DT40 Tdp1-/-;hTDP1 cells + 20 nM CPT, ATP luminescence, 48 h; also: nearly all actives have a fitted effect of over 55% in size
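Chicken DT40 Tdp1-/- cells stably complemented with human TDP1 were seeded at 400 cells/well in medium containing 20 nM camptothecin, exposed to pin-transferred compounds, and grown at 37 °C for at least 48 hr. Viability was read as ATP luminescence.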
KAT2A inh – GCN5L2 (KAT2A) acetyltransferase inhibition; Potency, µM (series often up to 58.9 µM), for inactives: at the top dose activity change, negative = inhibition, most hits filed as inhibitors; Q92830; hit rate 0.21% among 390,000; GCN5L2 HAT assay, ThioGlo1 CoA-SH fluorescence
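Fluorescence readout, Ex340nm/Em540nm: ThioGlo1 (50uM final) reacts with free CoA thiol released as 20nM GCN5L2 acetylates H3(1-25) peptide (75uM) using acetyl-CoA (70uM). Compound and enzyme sat 15 min beforehand; 20 min room-temperature reaction.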
PLK1 PBD inh – inhibitors of human PLK1 polo-box domain binding; P53350; Plk1 PBD binding of FITC phosphopeptide, fluorescence polarization; Potency, µM, without a hit: max response, negative = inhibition, hits mostly inhibitors; hit rate 2.8% among 360,000; also: series mostly up to about 57 µM; nearly all actives have a fitted effect of over 65% in size
DT40 TDP1 no CPT – qHTS for Inhibitors of human tyrosyl-DNA phosphodiesterase 1 (TDP1): qHTS in cells in absence of CPT | hit rate 15% among 420,000 | Potency, µM (top dose mostly 46.2 µM), inactives show at the top dose activity change, negative = growth inhibition, hits mostly inhibitors | DT40 Tdp1-/- hTDP1 cells, no CPT, ATP luminescence, 48 h | AID 686978, 2013; also: nearly all actives have a fitted effect of over 55% in size
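Growth of hTDP1-complemented DT40 Tdp1-knockout cells is measured by ATP luminescence after at least 48 hr compound exposure at 37 °C, with DMSO substituting for the 20 nM CPT used in the parallel screen.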
VDR inhibitor – vitamin D3 receptor (human) inhibition | hit rate 0.93% among 400,000 | AID 504847 | Potency, µM, without a hit: max response, negative = inhibition, most hits filed as inhibitors | P11473 | VDR-SRC2-3 peptide fluorescence polarization, 2 h
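The screen uses fluorescence polarization to detect compounds that interfere with recruitment of the SRC2-3 coactivator peptide to VDR; plates are read after 2 h at room temperature.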
Active calls of the source: *; [ ] = remark or other dose. Calls follow the shape of the dose curve; as a rule, active = well fitted curve in the direction sought with a large enough effect; inconclusive = small, poorly fitted or top-dose-only effect, or another doubt; inactive = no such curve, though single readings can be large; an effect the other way counts as inactive or inconclusive. % is scaled to controls: 0 for no effect and ±100 for the full control effect; potency is read from the fitted curve at half-maximal effect.

COc1ccc(CNc2ncnc3ccc(-c4ccccc4C#N)cc23)c(OC)c1 was read as DT40 TDP1 CPT inconclusive, KAT2A inh -5.6%, DT40 TDP1 no CPT -8.6% and VDR inhibitor 0.7%.
For COc1cc(/C=C2\SC(=S)N(NC(=O)c3ccc(O)c(OC)c3)C2=O)ccc1O the results were DT40 TDP1 CPT -15.4%, KAT2A inh inconclusive, PLK1 PBD inh 30.5%, DT40 TDP1 no CPT -6.6% and VDR inhibitor 4.9%.
Screening Cc1ccc(NC(=S)N2CC(C)OC(C)C2)cc1C (stereo not drawn) returned TDP1 block 2.3%, DT40 TDP1 CPT -8.3%, KAT2A inh -1.4%, PLK1 PBD inh -3.3%, DT40 TDP1 no CPT 16.6% and VDR inhibitor -6.6%.
`COc1ccc(OC)c(C2=NS(=O)(=O)N(C)C(C(=O)NCc3ccco3)=C2)c1` gave TDP1 block 5.0%, DT40 TDP1 CPT -25.0%, KAT2A inh -1.7%, PLK1 PBD inh -29.8%, DT40 TDP1 no CPT -2.6% and VDR inhibitor -9.9%.
For COc1cc(CNC(=O)c2sc3ncccc3c2-n2cccc2)cc(OC)c1OC the results were TDP1 block 6.5%, DT40 TDP1 CPT 18.4µM*, KAT2A inh -3.3%, DT40 TDP1 no CPT 10.3µM* and VDR inhibitor -0.5%.
`O=C(Oc1ccnc2cc(Cl)ccc12)N1CCCCCC1` gave TDP1 block 2.0%, DT40 TDP1 CPT inconclusive, KAT2A inh -6.4%, PLK1 PBD inh -1.4%, DT40 TDP1 no CPT 23.1µM* and VDR inhibitor -19.6%.
`CC(Sc1nnc(COc2ccc(Cl)cc2)n1Cc1ccco1)C(=O)N1CCNC1=O` (stereo not drawn) gave TDP1 block 2.6%, DT40 TDP1 CPT inconclusive, KAT2A inh 2.2%, PLK1 PBD inh -17.4%, DT40 TDP1 no CPT inconclusive and VDR inhibitor -28.2%.
For Cc1cccc(CC(Cc2nc3ccccc3[nH]2)c2nc3ccccc3[nH]2)c1 (stereo not drawn) the results were TDP1 block 5.3%, DT40 TDP1 CPT 16.4µM*, KAT2A inh -5.3%, PLK1 PBD inh -6.7%, DT40 TDP1 no CPT inconclusive and VDR inhibitor 2.9%.
`O=C1c2ccccc2C(Nc2ccc(-c3nc4ccccc4[nH]3)cc2)N1Cc1ccco1` (stereo not drawn) gave TDP1 block 3.3%, DT40 TDP1 CPT inconclusive, KAT2A inh -1.3%, PLK1 PBD inh -0.5%, DT40 TDP1 no CPT 18.4µM* and VDR inhibitor -12.9%.
For COc1ccc(CNC(=O)CN(Cc2ccco2)C(=O)CCC(=O)Nc2ccccn2)cc1 the results were TDP1 block -2.5%, DT40 TDP1 CPT -0.9%, KAT2A inh -15.9%, PLK1 PBD inh 2.3%, DT40 TDP1 no CPT -13.7% and VDR inhibitor -7.2%.
Screening COc1ccc(-n2c(CNC(=O)c3ccccc3C(F)(F)F)nnc2SC)cc1 returned DT40 TDP1 CPT 6.4%[9.04 µM] and DT40 TDP1 no CPT -8.6%.
O=C(CN1CCN(S(=O)(=O)N2CCOCC2)CC1)Nc1cc(Cl)ccc1Cl was read as DT40 TDP1 CPT -22.0%, KAT2A inh -4.5%, PLK1 PBD inh -4.3%, DT40 TDP1 no CPT inconclusive and VDR inhibitor -10.0%.
For C[C@@]12CCC3[C@@](CCC4[C@@]3(C)CCC[C@@]4(C)C(=O)NCc3ccccc3)(CC1=O)C2 (stereo partly drawn) the results were TDP1 block -3.1%, DT40 TDP1 CPT inconclusive, KAT2A inh 2.6%, PLK1 PBD inh -12.8%, DT40 TDP1 no CPT 18.4µM* and VDR inhibitor -14.3%.
COc1cc(OC)c(NS(=O)(=O)c2cc(-c3cnc(C)o3)ccc2OC)cc1Cl was read as TDP1 block 6.2%, DT40 TDP1 CPT 20.6µM*, KAT2A inh -0.2%, DT40 TDP1 no CPT 13µM* and VDR inhibitor 5.3%.
CCC(C)NC(=O)Cn1c(=O)n(-c2ccc(Cl)c(Cl)c2)c(=O)c2c(C)c(C(=O)N(CC)CC)sc21 (stereo not drawn) was read as TDP1 block 2.5%, DT40 TDP1 CPT -24.7%, KAT2A inh 0.8%, DT40 TDP1 no CPT inconclusive and VDR inhibitor 1.9%.
`COc1ccc(NS(=O)(=O)c2cc([N+](=O)[O-])ccc2N/N=C/c2c(C)[nH]c3ccccc23)cc1` gave DT40 TDP1 CPT inconclusive, PLK1 PBD inh 23.6%, DT40 TDP1 no CPT 23.1µM* and VDR inhibitor 11.0%.
CCCCOCCCNC(=O)C[C@@H]1C[C@@]2(C(=O)OC)CCCCC=C2N(Cc2ccccc2)C1=O was read as DT40 TDP1 CPT 18.4µM*, PLK1 PBD inh -9.7% and DT40 TDP1 no CPT 13µM*.
For CC1CN(c2ccnc3cc(Cl)ccc23)CC(C)O1 (stereo not drawn) the results were DT40 TDP1 CPT inconclusive, KAT2A inh -5.5%, PLK1 PBD inh -0.8%, DT40 TDP1 no CPT 11.6µM* and VDR inhibitor -2.8%.
COC(=O)C1=CN(c2cc(C)cc(C)c2)C=C(C(=O)OC)C1c1cccc(F)c1 was read as TDP1 block -15.9%, DT40 TDP1 CPT 18.4µM*, KAT2A inh -2.8%, PLK1 PBD inh -4.9%, DT40 TDP1 no CPT 13µM* and VDR inhibitor 9.0%.
O=C(CSc1nc2ccccc2c(=O)n1CC1CCCO1)NCc1ccc2c(c1)OCO2 (stereo not drawn) was read as TDP1 block 5.8%, DT40 TDP1 CPT -20.4%, KAT2A inh -3.5%, PLK1 PBD inh 26.7µM*, DT40 TDP1 no CPT inconclusive and VDR inhibitor -19.6%.
`CCc1cc(C(=O)Nc2cc(S(=O)(=O)N3CCCCC3)ccc2N2CCN(C)CC2)sc1C` gave DT40 TDP1 CPT 4.61µM*, PLK1 PBD inh -12.1% and DT40 TDP1 no CPT 4.11µM*.
CC[n+]1c(/C=C/N(C)c2ccccc2)n(-c2ccccc2)c2ccc(-c3nc4ccccc4s3)cc21 was read as TDP1 block 8.9%, DT40 TDP1 CPT 0.82µM*, KAT2A inh inconclusive, PLK1 PBD inh -4.2%, DT40 TDP1 no CPT 0.731µM* and VDR inhibitor 4.4%.
COc1ccc(-c2cnc3c(NC=O)cc(-c4ccoc4)cn23)cc1OC was read as DT40 TDP1 CPT 5.17µM*, PLK1 PBD inh -18.0% and DT40 TDP1 no CPT 2.91µM*.
`CC(C)N(C(=O)[C@H]1CC(CC(=O)NCCCN(C)C)C(=O)N2CCc3c([nH]c4ccccc34)[C@]12C)C(C)C` (stereo partly drawn) gave TDP1 block 1.7%, DT40 TDP1 CPT -22.0%, KAT2A inh 0.5%, PLK1 PBD inh -4.5%, DT40 TDP1 no CPT -8.9% and VDR inhibitor -19.6%.
Screening CCN1CCCC1CNC(=O)c1cnn(-c2nccc(-c3cc4ccccc4o3)n2)c1C (stereo not drawn) returned DT40 TDP1 CPT -7.7%[9.04 µM] and DT40 TDP1 no CPT inconclusive.

Screening results from PubChem BioAssay.
